Only some compounds are listed: those with a hit (about 1.9% of all), similar ones and a draw of the others.
PfHsp40 yeast = rescue of yeast from PfHsp40 toxicity, primary screen, S. cerevisiae, ATP luminescence | S. cerevisiae expressing PfHsp40, growth rescue | growth rescue, % at 12.5 µM | hit rate 0.68% among 340,000 | AID 504582, 2011; in the data active means growth rescue above about 28%, passing the limit was not always enough; inconclusive means no clear call, values can overlap the other calls;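 further: yeast W303a lacking pdr1 and pdr3 grown in galactose medium; growth measured after three days at 30 °C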
PrPC surface inh = inhibitors of human cell surface prion protein PrPC, primary screen, cell-based, TR-FRET; Major prion protein (Homo sapiens), P04156; TR-FRET read-out; inhibition, % at 13.8 µM; hit rate 0.43% among 370,000; in the data active means inhibition above about 24%
RecA intein inh = Mtb RecA intein splicing inhibitors, primary screen, biochemical, fluorescence, HTS | cell-free RecA intein splicing | inhibition, % (test concentration not listed) | hit rate 0.75% among 290,000; in the data active means inhibition above about 30%; inconclusive means no clear call, values can overlap the other calls
PrP 5UTR inh = inhibition of PrP 5' UTR reporter expression | cell-based PrP 5' UTR mRNA reporter, plate reader | inhibition, % (concentration not given with the values) | hit rate 0.35% among 340,000 | AID 488862, 2010; in the data active means inhibition above about 52%
SSB-PriA inh = inhibitors of Klebsiella pneumoniae PriA binding to SSB C-terminal tail, primary screen, biochemical, AlphaScreen; PriA–SSB C-terminal tail interaction (Klebsiella pneumoniae); inhibition, % at 33 µM; AlphaScreen SSBct-PriA binding, biotinylated peptide; hit rate 0.6% among 430,000; in the data active means inhibition mostly above about 37%, no sharp cut-off; inactive means mostly below about 20%
BJeLR viability = MLPCN primary cell-based screen for lethality selective to Ras in HRASV12 cells | AID 1554, 2009 | BJeLR (HRASV12) viability, CellTiter-Glo ATP luminescence, 48 h | inhibition, % (no concentration beside the values) | hit rate 0.17% among 300,000; in the data active means inhibition above about 50%; inconclusive means no clear call, values can overlap the other calls
PrPC confirm = confirmation of inhibitors of cell surface human prion protein, confirmation, cell-based, TR-FRET. shares compounds with PrPC surface inh. cell surface PrPC level. inhibition, % at 13.8 µM. hit rate 65% among 1,500; in the data active means inhibition above about 25%
LD9 cytotox = cytotoxicity in LD9 cells, cytotoxicity control for cell surface PrPc inhibitor project, cell-based, luminescence, high throughput; AID 743201, 2013; luminescence viability; inhibition, % at 13.8 µM; hit rate 29% among 1,500; shares compounds with PrPC surface inh; in the data active means inhibition above about 9.5%
A number is an active result; - = inactive; ? = inconclusive; . = not tested or not shown.

SMILES | PfHsp40 yeast | PrPC surface inh | RecA intein inh | PrP 5UTR inh | SSB-PriA inh | BJeLR viability | PrPC confirm | LD9 cytotox
C=CC(=O)N1C/C(=C/c2ccc(F)cc2)C(=O)/C(=C\c2ccc(F)cc2)C1 | - | 41 | . | - | - | . | - | 75
N#CC1=C(N)Oc2cc(O)ccc2C1c1cccs1 (stereo unspecified) | - | - | - | - | - | - | . | .
CN(C)CCCN(C(=O)c1cccc(S(C)(=O)=O)c1)c1nc2c(Cl)cccc2s1 | . | . | . | . | - | . | . | .
Cn1cccc1C(CNC(=O)C(=O)NCc1ccc(F)cc1)N1CCc2ccccc2C1 (stereo unspecified) | . | . | . | . | - | . | . | .
Cc1ccc(NS(=O)(=O)c2cc(C(=O)NCc3ccccn3)ccc2Cl)cc1 | - | 40 | - | - | - | - | 35 | -
CCc1nc2ccccc2[nH]c1=O | - | 37 | - | - | - | - | - | -
CCCCCCSc1ccc(-c2nc3ccc(C)cn3c2NCCCC)cc1OC | . | - | . | . | . | . | . | .
NC(=O)c1ccc(NC(=O)C(=O)Nc2cccc(N3CCCCC3=O)c2)cc1 | . | . | . | . | - | . | . | .
O=S(=O)(NCc1ccccn1)c1ccc(C2CCCCC2)cc1 | . | . | . | . | - | . | . | .
COCCn1c(SCC(=O)Nc2cccc(NC(C)=O)c2)nc2c([nH]c3ccccc32)c1=O | - | 29 | - | - | - | - | - | -
O=C(Nc1nnc(-c2ccc(Br)cc2)o1)c1ccc(N2C(=O)CCC2=O)cc1 | . | . | . | . | - | . | . | .
COCc1cc(=O)[nH]c(Nc2nc3ccc(C)cc3o2)n1 | - | 32 | - | - | - | - | - | 48
CCC(=O)NCCn1c(C)cc2ccccc21 | - | . | - | - | - | - | . | .
O=S(=O)(NC1c2cccc3cccc(c23)C1N1CCN(CCO)CC1)c1ccccc1 (stereo unspecified) | - | 34 | - | - | - | - | - | -
Cc1ccc(NC(=O)NCc2ccc3c(c2)OCO3)cc1C | - | - | - | - | - | - | . | .
Cc1ccccc1Cn1cc(NC(=O)c2cc(-c3ccco3)on2)cn1 | - | 30 | - | - | - | - | - | -
COC(=O)Cc1c(C)c2ccc(OCC(=O)N3CCCC3)c(C)c2oc1=O | - | 28 | - | - | - | - | 28 | -
COc1ccc(OC(F)(F)F)cc1CC1(C)C(=O)Nc2ccc(S(=O)(=O)NC3CCCCC3)cc21 (stereo unspecified) | . | 35.8 | . | . | . | . | 28.7 | -
Cc1ccc(S(=O)(=O)Nc2ccccc2N(C)S(=O)(=O)c2ccc(C)cc2)cc1 | - | 25.6 | - | - | - | - | - | 9.7
Cc1ccc(Nc2c(-c3ccccn3)nc3cccc(C)n23)cc1 | - | 30 | - | - | - | - | - | 40
CCOc1ccc(C2c3[nH]c4ccccc4c3CCN2C(=O)Cn2cncn2)cc1 (stereo unspecified) | - | 37 | - | - | - | - | 34 | -
CCc1ccc(/C=N/NC(=O)c2cc(-c3ccncc3)nc3ccccc23)s1 | - | - | - | - | . | - | . | .
Cc1ccc(/C([O-])=C(/C(=S)NCc2ccco2)[n+]2ccccc2)cc1 | . | . | - | . | . | - | . | .
CC1(C)Cc2c(sc(NC(=O)c3ccc(C(=O)c4ccccc4)cc3)c2C(N)=O)C(C)(C)N1 | - | 36 | - | - | - | - | - | 19
CN1CCN(S(=O)(=O)c2cccc(C(=O)Nc3cc(C(N)=O)cc(C(N)=O)c3)c2)CC1 | - | 30 | . | - | - | - | 25 | -
SMILES | PfHsp40 yeast | PrPC surface inh | RecA intein inh | PrP 5UTR inh | SSB-PriA inh | BJeLR viability | PrPC confirm | LD9 cytotox
CCOc1ccc(C2C(C#N)=C(N)Oc3cc(O)ccc32)cc1OCC (stereo unspecified) | - | - | - | - | - | - | . | .
Cc1cc2ccccc2n1CCNC(=O)c1ccc(S(=O)(=O)N2CCOCC2)cc1 | - | 27 | - | - | - | - | - | -
CC1=C(C)C(=NOS(=O)(=O)c2ccccc2)C=CC1=O | . | . | . | . | - | . | . | .
CCOc1ccccc1NC(=O)c1cc(-c2ccc(Cl)cc2)oc1C | . | . | . | . | - | . | . | .
COc1cccc(NC(=O)Nc2cccn(Cc3ccccc3)c2=O)c1 | - | - | - | - | - | - | . | .
COc1ccc(Br)c(C(=O)N2CCC(Oc3ccc(C)nn3)CC2)c1 | . | . | . | . | - | . | . | .
CC(C)(C)CCNc1nc(-c2ccccn2)nnc1-c1ccccc1 | . | 28 | . | . | . | . | 27 | 34
[O-]/C(=C(\C(=S)Nc1ccccc1F)[n+]1ccccc1)c1ccc(OC(F)F)cc1 | - | - | - | - | . | - | . | .
COC(=O)c1ccc(C(=O)N(Cc2ccccc2)c2ccccc2)cc1 | - | - | - | - | - | - | . | .
N#Cc1c(Cl)nc(NN=Cc2ccccc2)c(Cl)c1Cl | . | . | . | . | - | . | . | .
CCOc1cc(S(=O)(=O)n2c(C)nc3ccccc32)ccc1F | - | 59.1 | - | - | - | - | - | -
COc1ccccc1NC(=O)C1=C(C)Nc2nc(-c3cccs3)nn2C1c1cccc(O)c1 (stereo unspecified) | - | - | - | - | - | - | . | .
Cc1ccc(NC(=O)c2c(C(F)(F)F)nn(C)c2SCc2cccc(C(F)(F)F)c2)cc1C | - | 30.0 | - | - | - | - | 24.7 | 9.4
C=C1C(=O)[C@]23C[C@H]1CC[C@H]2[C@]1(C)CCC[C@@](C)(C(=O)OC)[C@H]1C[C@@H]3O | . | 60.4 | . | . | . | . | 71.2 | 96.0
Cc1nc(NCCNC(=O)c2ccccc2)cc(-n2cccc2)n1 | . | . | . | . | - | . | . | .
COc1ccc2c(c1)OC[C@H]1[C@H]2N2C(=O)c3cc(Cl)ccc3NC(=O)[C@@]2(C)[C@H]1c1ccccc1 | ? | . | . | - | - | . | . | .
CCOC(=O)c1sc(C)c2c1NC(C)(c1cccs1)NC2=O (stereo unspecified) | - | 36 | - | - | - | - | 34 | -
CC(=O)C1=C(C)OC(N)=C(C#N)C1c1ccco1 (stereo unspecified) | - | - | - | - | - | - | . | .
O=C(Nc1ccc(Cn2cccn2)cc1)c1ccc(COc2cccc(Br)c2)cc1 | - | 28 | - | - | - | - | 26 | -
CCOC(=O)c1c(NC(=O)CSc2ccc3ccccc3n2)sc2c1CCC(C)C2 (stereo unspecified) | . | . | . | . | - | . | . | .
CCCc1nc(SCC(=O)NNC(=O)C2CCCCC2)c2ccccc2n1 | - | 41 | - | - | - | - | 110 | -
CCc1cc(=O)[nH]c(NN)n1 | . | . | . | . | - | . | . | .
O=C(COc1ccccc1Cl)Nc1ccc(C(=O)N2CCCCC2)cc1 | - | - | - | - | - | - | . | .
COCCN(CCOC)C(=O)CC(=O)N(CCOC)CCOC | - | 28 | - | - | - | - | - | -
CC(C)c1nc(SCC(=O)Nc2ccc(N3CCOCC3)cc2)c2ccccc2n1 | 25 | 33 | - | - | - | - | 52 | -
